Data on 12 compounds can be found in PubChem BioAssay AID2284423 (EPA ToxCast).

By AC50 is commonly meant the concentration at which the activity in the assay is half-maximal.

Records with an inconclusive call do not appear. Calls of active or inactive are those of the source. Rule for the calls: active = hit-call score of the fitted dose curve at least 0.9, where 1 is the maximum; inconclusive = response in the unintended direction; inactive = score below 0.9.

The subject of the assay is SRY-box transcription factor 17 (SOX17) Protein Expression, SOX17 (gene 64321). The experiment in a line: CCTE_Deisenroth_DEVTOX-GLR_Ecto_SOX17: CCTE's DevTox GLR-Ecto Assay Evaluation of SRY-box transcription factor 17 (SOX17) Protein Expression, Deisenroth Lab. The procedure:
CCTE_Deisenroth_DEVTOX-GLR_Ecto assay is a cell-based, multiplex-readout assay that uses RUES2-GLR, a human pluripotent cell line, with measurements taken at 48 hours after chemical dosing in a 384-well microplateCCTE_Deisenroth_DEVTOX-GLR_Ecto_SOX17 is 1 of 4 assay components calculated from the CCTE_Deisenroth_DEVTOX-GLR_Ecto assay and it measures an the percentage of cells in an endoderm state. Using a type of inducible fluorescent protein reporter, gain-of-signal activity can be used to understand changes in gene expression with fluorescent microscopy. The percentage of SOX17+ cells are determined by calculating the number of SOX17+ cells divided by the cell count. To generalize the intended target to other relatable targets, this assay component is annotated to the transcription factor intended target family, where the subfamily is SRY-related HMG-box.Data from the assay component CCTE_Deisenroth_DEVTOX-GLR_Ecto_SOX17 was analyzed as 1 assay endpoint. The endpoint is the percent SOX17+ cell population minus the 0.2% DMSO control in the CCTE_Deisenroth_DEVTOX-GLR_Ecto assay. This assay endpoint can be referred to as a secondary readout since this assay has produced multiple assay endpoints where this one serves as a measure of endoderm differentiation.
All assay protocols are aligned to the DevTox GLR-Endo assay workflow. Cells are seeded into 384-well microplates for 24 hours prior to initiating differentiation in defined media for a total duration of 48 hours. A total of two chemical exposures are administered in 24-hour intervals during the 48-hour differentiation period. At the assay termination point, cells are fixed and stained with a fluorescent dye demarcating the nucleus. High-content imaging is used to acquire brightfield and fluorescent channel images across 5 fields per well. Cell identification and mean biomarker fluorescence intensities are calculated with image analysis software to determine the total cell counts for viability assessment and the biomarker expression frequency for each lineage-dependent assay. A typical experimental design tests a 10-point concentration series (1 nM - 200 uM) for 28 compounds in single technical replicate. Assay plate controls include non-differentiated pluripotent cells (baseline control), lineage-specific differentiated cells (differentiation control), and DMSO solvent exposed differentiated cells (solvent control). Experiments typically comprise a minimum of four experimental replicates (n=4).
For the compound `CC1=C(/C=C/C(C)=C/C=C/C(C)=C/C(=O)O)C(C)(C)CCC1`, the AC50 is 171 µM (active).
Regarding `CCN(CC)CCNC(=O)c1c(C)[nH]c(/C=C2\C(=O)Nc3ccc(F)cc32)c1C`, the AC50 was 1.14 µM (active).
Turning to `CC/C(=C(/CC)c1ccc(O)cc1)c1ccc(O)cc1`, the outcome was inactive.
Take `CCCC(CCC)C(=O)O`: the outcome was inactive.
As for `CC(C)(c1ccc(O)cc1)c1ccc(O)cc1`, the compound was called inactive.
Turning to `O=C1NC(=O)C(c2ccccc2)(c2ccccc2)N1`, the compound was called inactive.
`CC1=C(/C=C/C(C)=C/C=C/C(C)=C\C(=O)O)C(C)(C)CCC1`: the AC50 was 183 µM (active).
Take `O=c1[nH]cc(F)c(=O)[nH]1`: the AC50 was 32 µM (active).
For `O=C1NS(=O)(=O)c2ccccc21`, the compound was classed as inactive.
With `CS(=O)(=O)OCCCCOS(C)(=O)=O`, the half-maximal activity concentration (AC50) is 100 µM (active).
In the case of `O=C1CCC(N2C(=O)c3ccccc3C2=O)C(=O)N1` (configuration not stated), the compound was called inactive.
Still for that read-out and setting: next, `CN(Cc1cnc2nc(N)nc(N)c2n1)c1ccc(C(=O)N[C@@H](CCC(=O)O)C(=O)O)cc1`: “inactive”.
